# Results filed as inconclusive are left out. Active and inactive are the calls of the source. The call rests on the fitted dose curve; in most records, active means well fitted cell-killing curve with a large enough effect; inconclusive means small, poorly fitted or top-dose-only effect, or effect the other way; inactive means no such curve, though single readings can be large or run the other way.
# System: SW626
# Test: Confirmatory qHTS for gynecologic anti-cancer compounds from libraries of approved drugs and bioactive compounds; further: nearly all actives have a fitted effect of over 55% in size
# Conditions: gynecologic cancer cell panel viability, ATPlite luminescence, 48 h; series mostly up to 57.6 µM
# How it was run: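 Viability is measured as ATP-dependent luciferase light using ATPlite, read 15 min after reagent addition at room temperature. Compounds, in DMSO, span 57.5 uM down to 0.977 nM over 11 threefold steps for 48 h.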
# Potency means the concentration at half of the fitted maximal effect.
row,Structure (SMILES),Potency
1,COc1ccc(OC)c(-c2nnc3ccc(-c4ccc(OC)c(O[C@@H]5CCOC5)c4)nn23)c1,8.63 µM (active)
2,NS(=O)(=O)c1ccc(Nc2nc(OCC3CCCCC3)c3[nH]cnc3n2)cc1,inactive
3,C=CC(=O)Nc1cc2c(Nc3ccc(F)c(Cl)c3)ncnc2cc1OCCCN1CCOCC1,21.7 µM (active)
4,CCc1nc(C(N)=O)c(Nc2ccc(N3CCC(N4CCN(C)CC4)CC3)c(OC)c2)nc1NC1CCOCC1,3.78 µM (active)
5,Fc1cc(-c2cccc3ncc(-c4cnn(C5CCNCC5)c4)nc23)cc(F)c1CN1CCOCC1,27.3 µM (active)
6,CC(C)CC(=O)Nc1n[nH]c2c1CN(C(=O)C1CCN(C)CC1)C2(C)C,inactive
7,Nc1nccc(Oc2ccc(NC(=O)c3c[nH]cc(-c4ccc(F)cc4)c3=O)cc2F)c1Cl,inactive
8,O=c1c2ccccc2nc2n1CCc1c-2[nH]c2ccccc12,inactive
9,C[C@]12CCC(=O)C=C1CC[C@@H]1[C@@H]2[C@@H](O)C[C@@]2(C)[C@H]1CC[C@]2(O)C(=O)CO,inactive
10,Cc1ccc(C(=O)Nc2ccc(Oc3cc4cnn(C)c4cc3-c3cn[nH]c3)c(F)c2)c(=O)n1-c1ccc(F)cc1,4.32 µM (active)
11,c1nc2nc(Nc3ccc(N4CCOCC4)cc3)nc(NC3CCCCC3)c2[nH]1,inactive
12,CCCCc1oc2ccccc2c1C(=O)c1cc(I)c(OCCN(CC)CC)c(I)c1,79.4 µM (active)
13,Cc1ccc(C(=O)N(CCCN)C(c2nc3cc(Cl)ccc3c(=O)n2Cc2ccccc2)C(C)C)cc1 (configuration not stated),9.68 µM (active)
14,CN(Cc1cnc2nc(N)nc(N)c2n1)c1ccc(C(=O)N[C@@H](CCC(=O)O)C(=O)O)cc1,inactive
15,CC(C)C[C@H](NC(=O)[C@@H](NC(=O)c1cccc(-c2ccccc2)n1)[C@@H](C)O)B(O)O,0.0385 µM (active)
16,Nc1ccccc1NC(=O)c1ccc(CNc2nccc(-c3cccnc3)n2)cc1,0.685 µM (active)
17,Cc1csc(NC(=O)c2sc3nc4c(c(C(F)(F)F)c3c2N)CCC4)n1,1.72 µM (active)

# Source: PubChem BioAssay AID1345085 (National Center for Advancing Translational Sciences (NCATS), 2018)
